Pf Dd2 growth = qHTS Primary assay for Inhibitors of Plasmodium falciparum Dd2 growth in vitro. P. falciparum Dd2 growth, SYBR Green, 72 h. Potency, µM (doses to about 28.9 µM), most hits filed as inhibitors. 120,000 compounds, 4.3% hits; active = well fitted inhibition curve with a large enough effect; also: nearly all actives have a fitted effect of over 65% in size
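Readout: SYBR Green fluorescence, 485 nm excitation, 535 nm emission, after ~16 h lysis at 37C. Before that, Dd2-infected red cells (2.5% hematocrit) grew 72 h with compound, 29 uM top final concentration.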
Hits are given with their value; [ ] = remark or other dose. The sample as a whole holds a higher share of hits than the screen did.

`CCOc1ccc(-n2c(SCC(=O)Nc3cc(C)on3)nc3c([nH]c4ccccc43)c2=O)cc1` gave Pf Dd2 growth inactive.
`O=C(c1ccccc1)N1CC[C@H](c2nc3ccc(F)cc3[nH]2)C1` gave Pf Dd2 growth inactive.
COc1cccc(-c2cc3c(=O)n(CCNC(=O)c4cc(C)cc(C)c4)ccn3n2)c1 was read as Pf Dd2 growth inactive.
`CC(=O)N1CCc2c(sc3c2c(=O)n(Cc2ccccc2)c(=O)n3Cc2ccc(Cl)cc2)C1` gave Pf Dd2 growth inactive.
`COc1ccc(CN2CC3(CCN(C(=O)c4ccc(C)cc4C)CC3)C2=O)cc1` gave Pf Dd2 growth inactive.
For CCCN(CCC)CCCNC(=O)c1cc2c(-c3ccc(Cl)cc3)nn(C)c2s1 the results were Pf Dd2 growth 8.9µM.
`CCn1cc(CN2CCCC(c3nc4c(C)cccc4[nH]3)C2)cc1C#N` (stereo not drawn) gave Pf Dd2 growth 13µM.
`Cc1noc(C)c1C(=O)N1CCC2(CC1)CC(N[S+](C)(=O)[O-])c1ccccc12` (stereo not drawn) gave Pf Dd2 growth inactive.
Screening CCOCCCN1C(=O)c2[nH]nc(-c3ccccc3O)c2C1c1ccc(CC)cc1 (stereo not drawn) returned Pf Dd2 growth 11.2µM.
Cc1nc2c(c(-c3ccc(Cl)cc3)n1)CCN(C(=O)c1ccccc1C)CC2 was read as Pf Dd2 growth inactive.
Screening Cc1ccc(S(=O)(=O)N2CCC(CC(=O)NCc3ccccc3)C2)cc1F (stereo not drawn) returned Pf Dd2 growth inactive.
Screening COc1ccc(C(=O)N[C@@H]2CCC[C@@H]2C(=O)N2CCOCC2)cc1 returned Pf Dd2 growth inactive.
`COc1ccc(-n2c(C)c(C(C)=O)c3cc(OC(=O)COc4ccccc4)ccc32)cc1` gave Pf Dd2 growth inactive.
CCc1ccccc1NC(=O)c1cc(-c2ccc(Cl)s2)nc2ccccc12 was read as Pf Dd2 growth inactive.
C[C@@H]1CN(C(=O)CN(C)Cc2ccccc2F)C[C@]1(C)O was read as Pf Dd2 growth inactive.
Screening COc1cccc(NC(c2nnc(-c3ccccc3)o2)c2ccc(F)cc2Cl)c1 (stereo not drawn) returned Pf Dd2 growth 10µM.
For Cc1ccc(NC(=O)Cn2cccc2-c2nc(-c3ccccc3)no2)cc1 the results were Pf Dd2 growth inactive.
For Cc1cn(C)c(CC(=O)N2CCN(c3cccc(Cl)c3)CC2)c1C(=O)O the results were Pf Dd2 growth inactive.
`O=C(NCc1ccc2c(c1)OCO2)c1ccc2c(c1)N(Cc1c(F)cccc1Cl)C(=O)c1ccccc1S2` gave Pf Dd2 growth 7.1µM.
For CCN1c2cc(C(=O)Nc3ccc(OC)cc3)ccc2C(=O)N2CCCCCC21 (stereo not drawn) the results were Pf Dd2 growth inactive.
`Cc1ccc(-n2ncc(C(=O)N3CCN(c4ncccn4)CC3)c2C2CCN(C(=O)OC(C)(C)C)CC2)cc1` gave Pf Dd2 growth inactive.
Screening COCCOC1CCOC2(CCN(C(=O)c3n[nH]c4ccccc34)CC2)C1 (stereo not drawn) returned Pf Dd2 growth inactive.
For Cc1ccc(CNC(=O)c2ccc3c(c2)N(C)C2CCCN2C3=O)cc1 (stereo not drawn) the results were Pf Dd2 growth inactive.
`CC(C)(C)CC(=O)Nc1nc2c(s1)C[C@@H]1[C@](C)(CO)[C@H](O)CC[C@@]1(C)[C@@H]2CC(=O)Nc1ccccc1` gave Pf Dd2 growth 11.2µM.
For CCN(C(=O)Cc1nc(-c2ccc(OC)cc2)no1)c1cccc(Cl)c1 the results were Pf Dd2 growth inactive.
`NS(=O)(=O)c1ccc(CCNc2nc3c(-c4cccc(F)c4)nnn3c3ccc(Cl)cc23)cc1` gave Pf Dd2 growth 11.2µM.
COCCNC(=O)N1CCCC(CNC(=O)C2(c3ccc(Cl)cc3)CC2)C1 (stereo not drawn) was read as Pf Dd2 growth inactive.
COc1ccc(CCNC(=O)Cn2cccc2-c2nc(-c3ccc4c(c3)OCO4)no2)cc1OC was read as Pf Dd2 growth inactive.
Screening Cc1ccc(NC(=O)N(C)CC2CCOC2)cc1 (stereo not drawn) returned Pf Dd2 growth inactive[5.79 µM].
Cc1cccc(NC(=O)CSc2nc3ccccc3c3nc(CCn4cncc4C)nn23)c1 was read as Pf Dd2 growth 10µM.
For Cc1cc2nc3n(c(=O)c2n1CC(=O)N1CCN(c2ccccc2F)CC1)CCCCC3 the results were Pf Dd2 growth inactive.
Cc1cnc(C2CC2)n1CCNC(=O)C1CCN1C1CCCCC1 (stereo not drawn) was read as Pf Dd2 growth inactive.
`O=C1COCC2(CN(CCC(F)(F)F)C2)CN1Cc1cccc(OC(F)(F)F)c1` gave Pf Dd2 growth inactive.
Screening COc1ccc(Nc2ncc(C(=O)N3CCN(c4ccc(OC)cc4)CC3)c3ccccc23)cc1 returned Pf Dd2 growth inactive.
COC1C(=O)N(C2CCN(C(=O)CCc3c[nH]c4ccccc34)CC2)C12CCOCC2 (stereo not drawn) was read as Pf Dd2 growth inactive.
Screening CC(=O)N1CCC([C@@H]2CN(C(=O)COc3ccccc3)C[C@H]2CO)CC1 returned Pf Dd2 growth inactive.
For CCCn1nc(C)cc1CN(CC)C(=O)c1cc[nH]c1C1CCCNC1 (stereo not drawn) the results were Pf Dd2 growth inactive.
Screening Cc1ccc(CN2C(=O)COC[C@H]2C(=O)NCc2cccc(F)c2)cc1 returned Pf Dd2 growth inactive.
`CCn1nccc1C(=O)N1CCC(N2C(=O)C3(CCCCC3)C2c2ccncc2)CC1` (stereo not drawn) gave Pf Dd2 growth inactive.
Screening CCOC(=O)C1(Cc2ccccc2Cl)CCN(C(=O)c2ccsc2)CC1 returned Pf Dd2 growth inactive.
Screening CN(C)C(=O)c1cccnc1OC1CCN(C(=O)c2ccc(F)c(F)c2)C1 (stereo not drawn) returned Pf Dd2 growth inactive.
Screening Cc1ccc(S(=O)(=O)Cc2noc([C@@H]3C[C@@H](O)CN3Cc3cccc(OC(F)(F)F)c3)n2)cc1 returned Pf Dd2 growth inactive.
For CC(C)NC(=O)NC[C@H]1O[C@@H](CC(=O)NCc2cccnc2)[C@H](O)[C@@H]1O the results were Pf Dd2 growth inactive.
O=C(c1ccccc1)N1CCN2C(=O)N(Cc3ccc(F)cc3)C[C@H]2C1 was read as Pf Dd2 growth inactive.
Screening COc1ccc(NC(=O)c2nnn(Cc3ccccc3C)c2N)c(OC)c1 returned Pf Dd2 growth 1.1µM.
For CCOc1ccccc1NC(=O)c1sc2nc3c(cc2c1N)CN(Cc1ccccc1)CC3 the results were Pf Dd2 growth 10µM.
COc1ccc(-c2noc(CSc3nnc(C)n3-c3ccc(C)cc3)n2)cc1OC was read as Pf Dd2 growth inactive.
`CN(Cc1ncc[nH]1)c1ccc(-c2nc(CCCc3ccccc3)no2)cn1` gave Pf Dd2 growth 4.5µM.
CC(C)Oc1ccc(C(=O)N2CCCN(S(C)(=O)=O)c3ccccc32)cc1 was read as Pf Dd2 growth inactive.
COCC(=O)NC[C@@H]1C=C(C)[C@H](Cc2nc3ccccc3n2C)C[C@H]1C(C)C was read as Pf Dd2 growth 10µM.
`COCCC(=O)N1CC(F)(F)C[C@H]1c1nc(-c2cccnc2)no1` gave Pf Dd2 growth inactive.
For COc1cc(F)ccc1-c1ccnc2nc(C3CCCCC3)nn12 the results were Pf Dd2 growth inactive.
For CCN(CC)CCOC(=O)c1ccc(NC(=O)CSc2cc(=O)n(CC)c3ccccc23)cc1 the results were Pf Dd2 growth inactive.
Screening Cn1c(CNC(=O)c2cc[nH]c2C2CCCNC2)nc2ccccc21 (stereo not drawn) returned Pf Dd2 growth inactive.
Screening CCn1nccc1C(=O)N1CC[C@H]2C(=O)NCCCCCCN(Cc3ccncc3)[C@@H]2C1 returned Pf Dd2 growth inactive.
